About 83,000 compounds went through this panel and 20% of them were active in at least one assay; those are over-represented in the sample as a whole.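 In brief: 96-well plates, 48 h treatment, single concentration, percent growth endpoint.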 Values without a mark were called inactive. The source made the active and inactive calls. The calls were made as follows: active = growth percent below 10; inactive = the rest.
Experiments:
Assay in all cases: NCI-60 one-dose screen, 48 h (100 = growth as untreated, 0 = no growth, -100 = all killed)
Details in all cases: 10 µM unless noted
T-47D breast = test system: T-47D breast
BT-549 breast = test system: BT-549 breast
MDA-MB-435 melanoma = test system: MDA-MB-435 melanoma
SW-620 colon = test system: SW-620 colon
MCF7 breast = test system: MCF7 breast
HCT-116 colon = test system: HCT-116 colon
HCC-2998 colon = test system: HCC-2998 colon
KM12 colon = test system: KM12 colon

Structure (SMILES)	growth (T-47D breast)	growth (BT-549 breast)	growth (MDA-MB-435 melanoma)	growth (SW-620 colon)	growth (MCF7 breast)	growth (HCT-116 colon)	growth (HCC-2998 colon)	growth (KM12 colon)
Clc1ccc2c(c1)nnn1c3ncccc3c(Br)c21	60.7%	72.1%	95.2%	78.9%	64.2%	68.4%	108%	86.4%
COc1ccc(-c2nn(-c3ccc(NC(=O)c4cc(C(F)(F)F)cc(C(F)(F)F)c4)cc3)cc2-c2ccncc2)cc1Cl	52.9%	71%	67.4%	72.1%	66.9%	42.7%	77.5%	53.2%
COc1cc(-c2nc3ccccc3s2)ccc1OCc1nc2n(n1)S(=O)(=O)c1ccccc1N2C	85.3%	80.2%	90%	92.4%	90.5%	66.1%	109%	84.2%
O=c1c(-c2ccc3c(c2)OCO3)coc2c(CO)c(O)ccc12	19.2%	-43% (active)	49.9%	38.1%	20.6%	-8.96% (active)	4.46% (active)	26.8%
O=[N+]([O-])c1cccc(C2c3ccccc3Oc3ccccc32)c1	86.4%	116%	98.1%	86.9%	98.7%	68.3%	91.1%	86.7%
COc1cc([C@@H]2c3cc4c(cc3C(OC3O[C@@H]5COC(C)O[C@H]5[C@H](O)[C@H]3O)C3COC(=O)[C@@H]32)OCO4)cc(OC)c1O (stereo partly drawn)	23.9%	31.4%	50%	35.6%	22.4%	41.7%	38.7%	42.1%
COc1ccc2c(c1)OC(N)=C(C#N)C2c1ccc(F)cc1 (stereo not drawn)	40.7%	20.1%	-4.14% (active)	18.6%	18.1%	24.9%	54.5%	26.4%
CCOc1cccc(Nc2nc(N)nc3[nH]c4ccc(O)cc4c23)c1	18.8%	68.8%	84.2%	76.1%	43.1%	72.9%	89.8%	87.6%
Cc1ccc(-c2cc(-c3nnc(SCC(=O)c4ccccc4)o3)c3ccccc3n2)cc1	93%	93.4%	93.5%	101%	91.2%	99%	99.6%	94.1%
CC(C)C1(C(C)C)NC(=O)NC1=O	109%	111%	114%	127%	101%	98.5%	102%	138%
CCn1cc(C(=O)O)c(=O)c2cc(F)c(N3CCN(CC(=O)Nc4ccc(C(C)=O)cc4)CC3)cc21	92%	109%	102%	103%	99.1%	104%	96.2%	97.4%
Nn1c(CN2CCN(c3cc4c(cc3F)c(=O)c(C(=O)O)cn4C3CC3)CC2)n[nH]c1=S	98.3%	112%	97.9%	105%	93.4%	102%	92.7%	103%
COc1cccc(C2CC(c3cc(OC)c(OC)c(OC)c3)=NN2)c1 (stereo not drawn)	78.7%	93.6%	11.9%	51.7%	51.5%	66.5%	83.2%	54.7%
COC(=O)Nc1nc2ccc(Sc3ccccc3)cc2[nH]1	60.8%	49.5%	-45.2% (active)	18.6%	21.4%	15%	0.2% (active)	3.07% (active)
CC(C)(C)OC(=O)NCc1cccc(N=C=S)c1	11.2%	10.3%	51%	60.2%	29.5%	56.2%	57%	51.6%
COc1cc2c(/C=C3/C(=O)Nc4ccc(O)cc43)c(Cl)n(Cc3cc(OC)c(OC)c(OC)c3)c2cc1C	23.5%	-7.31% (active)	2.91% (active)	19.3%	3.36% (active)	18.1%	85.5%	16.3%

Structure (SMILES)	growth (T-47D breast)	growth (BT-549 breast)	growth (MDA-MB-435 melanoma)	growth (SW-620 colon)	growth (MCF7 breast)	growth (HCT-116 colon)	growth (HCC-2998 colon)	growth (KM12 colon)
Cc1ccccc1C[P+](c1ccccc1)(c1ccccc1)c1ccccc1	26%	29.6%	14.6%	22.8%	10.8%	15.7%	12.2%	14.5%
O=C(N/N=C/c1ccccc1O)c1ccccc1O	25.7%	34%	63%	41.4%	11.1%	26.7%	43%	33.5%
CN(C)CCCOc1c(Br)cc(/C=C/C(=O)N(C)CCc2cc(Br)c(OCCCN(C)C)c(Br)c2)cc1Br	92.8%	76.5%	19.8%	32%	32.5%	12.1%	73%	47.7%
Nc1ncnc2c1c(-c1ccc(Oc3ccccc3)cc1)nn2C[C@@H]1SSC[C@H]1O	3.82% (active)	57.9%	8.48% (active)	90.4%	11.4%	46.4%	88.4%	34.8%
CC(/C=C/C=C(\C)[C@H](O)[C@H](C)C(=O)O[C@H]1C[C@H](C)C=C2C=C[C@@]3(C)O[C@@H](O)CC(=O)[C@]3(C)[C@H]21)=C\C=C\C(=O)O	-12.3% (active)	-21.5% (active)	8.57% (active)	9.52% (active)	3.12% (active)	2.2% (active)	7.5% (active)	0.481% (active)
COc1cc(Cn2cc3c(c2)-c2onc(CO)c2CC3)cc(OC)c1OC	93.2%	98.6%	72%	87%	86.8%	84%	101%	90.9%
Nc1nc(Nc2ccc(OCc3cccc(F)c3)cc2)c2c(n1)[nH]c1ccc(O)cc12	-59.8% (active)	-84.9% (active)	-41% (active)	-49.5% (active)	-82.7% (active)	-97.1% (active)	-17.6% (active)	-48% (active)
C#CCn1c(-c2cc(OC)c(OC)cc2Br)nc(-c2ccccc2)c1-c1ccccc1	39.3%	60.7%	6.82% (active)	23.9%	19.4%	19.9%	66.8%	20%
S=c1n(CNc2ccc(Cl)nn2)nc(-c2cc(Cl)cc(Cl)c2Cl)n1/N=C/c1ccc(Cl)cc1	101%	106%	89.3%	103%	87.4%	83.8%	88.6%	97.1%
C[C@H]1C=C(C[C@@H](O)CCCCCCCCCC[C@@H](O)[C@H]2CCC(=O)O2)C(=O)O1	92.6%	112%	113%	99.9%	118%	87.9%	97.7%	105%
C[C@@H]1CC2C3C[C@H](F)C4=CC(=O)C=C[C@]4(C)[C@@]3(F)[C@@H](O)C[C@]2(C)[C@@]1(O)C(=O)CO (stereo partly drawn)	100%	81.2%	93.3%	105%	93.9%	101%	98.8%	97.4%
COc1ccc(Cl)cc1NC(=O)c1cc2c([nH]1)-c1nc(N)sc1CCC2	88.2%	102%	103%	107%	98.9%	110%	109%	97.3%
CC(C)(C)NC(C1=CC(C)(C)c2ccccc2C1=O)c1ccccc1 (stereo not drawn)	-71.8% (active)	-32.9% (active)	-25.4% (active)	-82.3% (active)	-63.6% (active)	-99.5% (active)	-31.3% (active)	-29.2% (active)
COc1ccc(C2CC(c3cc(Cl)c(C)cc3OC)=NN2c2ccc(S(N)(=O)=O)cc2)cc1OC (stereo not drawn)	77%	83.2%	95.8%	93.6%	80.4%	56.7%	99.9%	91.8%
CC(CN(C)C)CN1c2ccccc2CCc2ccccc21 (stereo not drawn)	78.1%	90.7%	72.4%	93.3%	96.3%	53.2%	54.6%	106%

From PubChem BioAssay (NCI)
